Here are results for 18 molecules from PMC5540273 (PLoS ONE, 2017).

Holding throughout (conditions): n = 1
Assay [1] concerns IRAK4.
In assay [2] the test system is ITK.
Assay [3] relates to JAK1(JH1domain-catalytic).
The test system of assay [4] is JAK1(JH2domain-pseudokinase).
The subject of assay [5] is JAK2(JH1domain-catalytic).
Assay [6] concerns JAK3(JH1domain-catalytic).
For assay [7], the system named is T1, JNK1.
T1 construct: gene MAPK8

The subject of assay [8] is T2, JNK2.
T2 construct: gene MAPK9

The subject of assay [9] is T3, JNK3.
T3 construct: gene MAPK10

For assay [10], the system named is KIT-autoinhibited.
The mark [11] stands for this setting: concentration: 1 μM, replicates: in singlicate.

SMILES strings stand for the structures. Like-named read-outs stand apart in the source and are kept apart here.
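Note: KINOMEscan kinase panel screen.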

With `COc1cccc(-c2cc(-c3c[nH]nc3-c3ccccn3)ccn2)c1` [GW680338], the “%Inh” value was 0% in assay [1] (setting [11]); 2% in assay [2] (setting [11]); 7% in [3] (setting [11]); 0% in [4] (setting [11]); 0% in assay [5] (setting [11]); 0% in assay [6] (setting [11]). The “%Inh” value was 42% in [7] (setting [11]), 40% in [8] (setting [11]), 50% in [9] (setting [11]) and 0% in assay [10] (setting [11]).
Take `Cc1cccc(-c2cc(Nc3ccncc3)c3ccccc3n2)n1` [GSK223675]: the “%Inh” value was found to be 13% in assay [1] (setting [11]); 0% in assay [2] (setting [11]); 11% in assay [3] (setting [11]); 5% in [4] (setting [11]); 100% in assay [5] (setting [11]); 0% in [6] (setting [11]). Moreover, the “%Inh” value in assay [7] (setting [11]) is recorded as 11%; in assay [8] (setting [11]) it was 27%; in assay [9] (setting [11]), 15%; in assay [10] (setting [11]) it was 0%.
Take `COc1cccc(NC(=O)NC2CCN(c3ccnc(Nc4ccc(F)cc4)n3)C2)c1` (stereo not drawn) [GSK1379721]: the “%Inh” value in assay [1] (setting [11]) came to 12%; in assay [2] (setting [11]) it was 0%; in [3] (setting [11]) it was 7%; in [4] (setting [11]), 0%; in [5] (setting [11]) it was 20%; in [6] (setting [11]), 0%. The “%Inh” value in [7] (setting [11]) is recorded as 0%; in assay [8] (setting [11]), 4%; in [9] (setting [11]), 0%; in assay [10] (setting [11]) it was 0%.
On to `Cc1ccc(NC(=O)Nc2cccc(C(F)(F)F)c2)cc1` [GSK955403], for which the “%Inh” value is 0% in assay [1] (1 µM); 12% in assay [2] (1 µM); 0% in [3] (1 µM); 12% in assay [4] (1 µM); 0% in [5] (1 µM); 0% in assay [6] (1 µM). The “%Inh” value in [7] (1 µM) is 58%; in assay [8] (1 µM), 26%; in assay [9] (1 µM), 46%; in assay [10] (1 µM), 3%.
On to `COc1ccccc1-c1ccc2c(NC(=O)C3CC3)n[nH]c2n1` [SB-711239], for which the “%Inh” value came out at 7% in assay [1] (setting [11]); 0% in assay [2] (setting [11]); 25% in [3] (setting [11]); 0% in [4] (setting [11]); 0% in assay [5] (setting [11]); 13% in assay [6] (setting [11]). For the same molecule, the “%Inh” value was 0% in assay [7] (setting [11]), 9% in assay [8] (setting [11]), 0% in [9] (setting [11]) and 0% in assay [10] (setting [11]).
For `COc1cc2ncnc(Nc3ccc4nc(-c5ccccc5)[nH]c4c3)c2cc1OC.Cl` [GW282450], the “%Inh” value in assay [1] (setting [11]) is reported as 13%; in assay [2] (setting [11]), 14%; in assay [3] (setting [11]), 6%; in [4] (setting [11]) it was 0%; in [5] (setting [11]), 0%; in assay [6] (setting [11]), 0%. For the same molecule, the “%Inh” value in [7] (setting [11]) came to 18%; in assay [8] (setting [11]) it was 26%; in assay [9] (setting [11]) it was 19%; in assay [10] (setting [11]), 0%.
Turning to `COc1ccc(Nc2nccc(-c3cccc(NC(=O)c4cc5cc(F)ccc5[nH]4)c3)n2)cc1` [GSK1229782], the “%Inh” value in [1] (setting [11]) worked out at 3%; in assay [2] (setting [11]), 23%; in assay [3] (setting [11]), 34%; in assay [4] (setting [11]), 0%; in [5] (setting [11]) it was 10%; in [6] (setting [11]), 0%. The “%Inh” value in assay [7] (setting [11]) worked out at 28%; in assay [8] (setting [11]), 34%; in assay [9] (setting [11]) it was 15%; in assay [10] (setting [11]), 0%.
Consider `CCn1c(-c2cccnc2O)nc2cnccc21` [SB-736715], for which the “%Inh” value was 0% in [1] (setting [11]); 26% in assay [2] (setting [11]); 0% in assay [3] (setting [11]); 0% in assay [4] (setting [11]); 0% in assay [5] (setting [11]); 0% in assay [6] (setting [11]). Besides, the “%Inh” value in assay [7] (setting [11]) came to 0%; in [8] (setting [11]), 10%; in assay [9] (setting [11]), 1%; in [10] (setting [11]), 18%.
On to `O=C1NC(=O)C(N2CCc3ccccc32)=C1c1ccccc1Cl` [SB-373598], for which the “%Inh” value was determined as 7% in assay [1] (setting [11]); 10% in assay [2] (setting [11]); 3% in [3] (setting [11]); 0% in assay [4] (setting [11]); 0% in assay [5] (setting [11]); 40% in assay [6] (setting [11]). The “%Inh” value is 7% in assay [7] (setting [11]), 6% in assay [8] (setting [11]), 5% in assay [9] (setting [11]) and 0% in [10] (setting [11]).
Turning to `O=C(Nc1ccccc1)Nc1cccc(Oc2ccc3nccn3n2)c1`, the “%Inh” value in assay [1] (setting [11]) came to 0%; in assay [2] (setting [11]), 2%; in assay [3] (setting [11]), 16%; in assay [4] (setting [11]), 5%; in [5] (setting [11]), 7%; in assay [6] (setting [11]) it was 0%. The “%Inh” value in assay [7] (setting [11]) stood at 0%; in [8] (setting [11]) it was 0%; in [9] (setting [11]) it was 0%; in assay [10] (setting [11]) it was 39%.
Regarding `Cc1cccc(-c2nc(Nc3ccc4[nH]ncc4c3)c3ccccc3n2)n1` [GW857175], the “%Inh” value in assay [1] (setting [11]) amounted to 18%; in assay [2] (setting [11]), 5%; in assay [3] (setting [11]) it was 18%; in assay [4] (setting [11]), 83%; in assay [5] (setting [11]) it was 22%; in assay [6] (setting [11]), 60%. The “%Inh” value in assay [7] (setting [11]) is recorded as 36%; in assay [8] (setting [11]), 32%; in assay [9] (setting [11]) it was 31%; in assay [10] (setting [11]), 30%.
As for `CC(C)(C)c1ccc(C(=O)Nc2cn3cc(-c4cccnc4)ccc3n2)cc1`, the “%Inh” value is on record as 70% in assay [1] (setting [11]); 24% in [2] (setting [11]); 0% in assay [3] (setting [11]); 45% in assay [4] (setting [11]); 6% in assay [5] (setting [11]); 2% in [6] (setting [11]). Moreover, the “%Inh” value in assay [7] (setting [11]) came out at 24%; in assay [8] (setting [11]), 0%; in assay [9] (setting [11]) it was 5%; in assay [10] (setting [11]), 0%.
In the case of `Fc1cc(Cl)ccc1Nc1ccnc2cc(I)ccc12` [GW551191], the “%Inh” value in [1] (setting [11]) was determined as 14%; in [2] (setting [11]) it was 13%; in assay [3] (setting [11]) it was 0%; in assay [4] (setting [11]), 0%; in assay [5] (setting [11]) it was 1%; in [6] (setting [11]), 0%. The “%Inh” value came to 18% in [7] (setting [11]), 29% in assay [8] (setting [11]), 10% in [9] (setting [11]) and 0% in [10] (setting [11]).
Regarding `Cc1ccc(-c2cc(-c3c[nH]nc3-c3ccccn3)ccn2)cc1` [GW684088], the “%Inh” value was determined as 0% in [1] (setting [11]); 0% in assay [2] (setting [11]); 12% in assay [3] (setting [11]); 1% in [4] (setting [11]); 0% in assay [5] (setting [11]); 0% in assay [6] (setting [11]). The “%Inh” value is 29% in assay [7] (setting [11]), 36% in assay [8] (setting [11]), 53% in [9] (setting [11]) and 2% in assay [10] (setting [11]).
Regarding `Cc1cc(-c2ccc3c(c2)CC[C@@H](N[C@@H](C)c2ccccc2)C3)cnc1N.Cl` [GW412617], the “%Inh” value in assay [1] (setting [11]) was 71%; in assay [2] (setting [11]) it was 18%; in assay [3] (setting [11]) it was 12%; in [4] (setting [11]) it was 46%; in assay [5] (setting [11]), 34%; in [6] (setting [11]), 0%. Also, the “%Inh” value amounted to 36% in assay [7] (setting [11]), 3% in assay [8] (setting [11]), 4% in assay [9] (setting [11]) and 0% in [10] (setting [11]).
Consider `Cl.Oc1ccc(-c2nc(-c3ccccc3)[nH]c2-c2ccncc2)cc1` [SB-428218], for which the “%Inh” value amounted to 18% in assay [1] (setting [11]); 10% in assay [2] (setting [11]); 4% in [3] (setting [11]); 36% in assay [4] (setting [11]); 0% in [5] (setting [11]); 0% in assay [6] (setting [11]). Also, the “%Inh” value in assay [7] (setting [11]) was found to be 2%; in assay [8] (setting [11]), 0%; in [9] (setting [11]), 0%; in [10] (setting [11]), 18%.
On to `Cc1cccc(-c2nc(C)cc(Nc3ccncc3)n2)n1` [GSK257997], for which the “%Inh” value is reported as 1% in assay [1] (setting [11]); 12% in assay [2] (setting [11]); 13% in assay [3] (setting [11]); 0% in assay [4] (setting [11]); 0% in [5] (setting [11]); 0% in assay [6] (setting [11]). For the same molecule, the “%Inh” value amounted to 4% in assay [7] (setting [11]), 43% in [8] (setting [11]), 32% in assay [9] (setting [11]) and 0% in [10] (setting [11]).
As to `COc1cc2nccc(Nc3ccc(NC(=O)c4ccc(C)cc4)c(O)c3)c2cc1OC.Cl` [GW440132], the “%Inh” value in assay [1] (setting [11]) is on record as 0%; in [2] (setting [11]), 20%; in [3] (setting [11]) it was 12%; in [4] (setting [11]), 0%; in assay [5] (setting [11]), 0%; in assay [6] (setting [11]), 0%. Moreover, the “%Inh” value in [7] (setting [11]) is recorded as 16%; in [8] (setting [11]), 29%; in assay [9] (setting [11]), 7%; in [10] (setting [11]) it was 0%.
